PubChem BioAssay AID2551 (National Center for Advancing Translational Sciences (NCATS), 2010)
The whole screen tested about 310,000 compounds, of which about 17,000 (5.5%) were called active. Where a call stands in place of a potency, no number is given. Not shown: some 11% with an inconclusive outcome. This excerpt belongs to a sample that is enriched for actives. Values without a mark were called inactive. The call rests on the fitted dose curve; in most records, active means well fitted inhibition curve with a large enough effect; inconclusive means small, poorly fitted or top-dose-only effect, or effect the other way; inactive means no such curve, though single readings can be large or run the other way.

These molecules were tested against Nuclear receptor ROR-gamma (Mus musculus) (UniProt P51450) (assay: qHTS for inhibitors of ROR gamma transcriptional activity). Details: Drosophila S2 Gal4-RORgamma UAS-luciferase reporter, 20 h; series mostly up to 53.6 µM.
Nuclear receptor ROR-gamma (Mus musculus), sequence (P51450 whole entry, looked up, the tested form may be a part): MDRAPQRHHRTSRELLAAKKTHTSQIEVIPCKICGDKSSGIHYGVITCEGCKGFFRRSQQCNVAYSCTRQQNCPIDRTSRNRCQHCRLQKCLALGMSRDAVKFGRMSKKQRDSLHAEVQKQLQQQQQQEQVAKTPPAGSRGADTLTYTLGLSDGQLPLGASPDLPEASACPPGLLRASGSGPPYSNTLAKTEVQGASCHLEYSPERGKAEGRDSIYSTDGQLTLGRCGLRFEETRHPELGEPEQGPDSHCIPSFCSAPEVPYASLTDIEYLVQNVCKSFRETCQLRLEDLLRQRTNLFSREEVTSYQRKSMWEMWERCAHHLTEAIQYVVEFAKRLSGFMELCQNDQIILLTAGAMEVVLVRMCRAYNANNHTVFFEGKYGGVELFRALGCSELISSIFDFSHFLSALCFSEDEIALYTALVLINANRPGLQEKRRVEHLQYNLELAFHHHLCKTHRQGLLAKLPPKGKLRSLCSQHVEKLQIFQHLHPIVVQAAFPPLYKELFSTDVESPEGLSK
Procedure, shortened: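 A Gal4/UAS one-hybrid system in insect cells: metallothionein-promoter Gal4–ROR gamma fusion plus Photinus luciferase reporter. Copper sulfate 700 uM final, 20 hr ambient incubation, luminescent detection after 10 min with reagent.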
Further: nearly all actives have a fitted effect of over 60% in size.
Potency means the concentration at half of the fitted maximal effect.

Row | SMILES | Potency | activity change, negative = inhibition
1 | CCCOc1ccc(-c2c(C(=O)N/N=C/c3ccco3)nnn2-c2nonc2N)cc1 | 11.2 µM (active) | 
2 | CCOc1ccc2nc(NC(=O)CSc3nc4c(c(=O)n(C)c(=O)n4C)n3CC)sc2c1 | inactive | 
3 | CCN1C(=NCc2ccc(OC)cc2)N[C@@H](CCc2ccccc2)[C@H](C(=O)NCc2ccc(OC)cc2)[C@H]1C | inactive | 
4 | CC(C)C(c1nnnn1C1CCCCC1)N1CCN(C(=O)c2ccco2)CC1 (stereo not drawn) | inactive | 
5 | CC(=O)Nc1ccc(NC(=O)COc2ccc(-c3ccccc3)cc2)cc1 | inactive | 
6 | O=C(CCN1C(=O)[C@@H]2Cc3ccccc3CN2C1=O)NCCc1ccccc1 | inactive | 
7 | COc1c(Cl)cc(C(=O)Nc2ccc(Cl)cn2)cc1Cl | inactive | 
8 | CCC(C)Sc1nc2c(cnn2-c2ccc(F)cc2)c(=O)[nH]1 (stereo not drawn) | inactive | 
9 | O=C(NCCS(=O)(=O)N1CCN(c2ccccc2F)CC1)c1ccc(Br)o1 | inactive | 
10 | COc1ccc(OCC(=O)NNC(=O)c2ccc(-c3ccccc3)cc2)cc1 | inactive | 
11 | O=C(N/N=C/c1cccc(O)c1)c1cc2c(ccc3ccccc32)o1 | inactive | 
12 | Brc1ccccc1C1N=C(c2ccccc2)NO1 (stereo not drawn) | inactive | 
13 | Cc1ccc2nc(-c3ccc(NC(=O)c4cccnc4)cc3)oc2c1 | 20 µM (active) | 
14 | O=C(CNC(=O)c1cccnc1)N/N=C/c1cccnc1 | inactive | 
15 | CCN(CC)S(=O)(=O)c1ccc(-c2cn3ccc(C)cc3n2)cc1 | inactive | 
16 | Cc1cc(C)n(CCC(=O)N2CCN(S(=O)(=O)c3ccc(C)c(C)c3)CC2)n1 | inactive | 
17 | CC(C)CCn1c(=O)c2c(nc3n2CCCN3Cc2ccccc2)n(C)c1=O | inactive | 
18 | CC(=O)OC(C(=O)NC1CCCCC1)c1ccccc1 (stereo not drawn) |  | -6.92% [at 10 µM]
19 | CC(=C/c1ccccc1)/C=N/NC(=O)c1cc(C)oc1C | 7.08 µM (active) | 
20 | CC(C)c1c(C(=O)N/N=C/c2ccccc2C(=O)O)nnn1-c1nonc1N | inactive | 
21 | Cc1ccc(SCc2c(C(=O)N/N=C/C3CC=CCC3)nnn2-c2nonc2N)cc1 (stereo not drawn) | inactive | 
22 | Cc1cc(=O)oc2c1ccc1ccccc12 | inactive | 
23 | Cc1ccc(NC(=O)c2cccnc2C(=O)Nc2ccc(C)cc2)cc1 | inactive | 
24 | Cc1ccn2c(c1)nc(=O)c1cc(S(=O)(=O)N3CCC(C)CC3)ccc12 | inactive | 
25 | COC(=O)c1ccc(N2CCOCC2)c(NC(=O)c2ccc3c(c2)OCCO3)c1 | inactive | 
26 | Cc1ccc(NC(=O)CN(C)Cc2ccc(F)cc2)c([N+](=O)[O-])c1 | inactive | 

Row | SMILES | Potency | activity change, negative = inhibition
27 | COc1ccccc1NC(=O)C1=C(C)Nc2nc3ccccc3n2C1c1cccs1 (stereo not drawn) | 11.2 µM (active) | 
28 | COc1ccc(NC2CCCN(C(=O)c3ccncc3)C2)cc1 (stereo not drawn) | inactive | 
29 | CCN1CCN(C2CCCCC2NS(=O)(=O)c2ccc(Cl)cc2)CC1 (stereo not drawn) | inactive | 
30 | CCS(=O)(=O)NCCc1ccc(OC)c(OC)c1 | 11.2 µM (active) | 
31 | COc1ccccc1NC(=O)C1=C(C)NC(=O)NC1c1ccc(C)s1 (stereo not drawn) | inactive | 
32 | CCC(=O)Nc1ccc(S(=O)(=O)Nc2c(NC)c3ccccc3oc2=O)cc1 | inactive | 
33 | COCCNC(=S)N/N=C/c1c(C)[nH]c2ccccc12 | 11.2 µM (active) | 
34 | O=S(=O)(c1ccc(F)cc1)N1CCN=C1SCc1cccc(F)c1 | inactive | 
35 | N#Cc1ccccc1NC(=O)c1ccc2c(c1)OCO2 | inactive | 
36 | CCOC(=O)CSc1nnc(-c2ccncc2)o1 | inactive | 
37 | Cc1nn(C(C)C(=O)NCCC2=CCCCC2)c(=O)c2nn(-c3ccccc3)c(C)c12 (stereo not drawn) | inactive | 
38 | C/C(CC(=O)Nc1ccc(C)cc1C)=N\NC(=O)C(C)C | inactive | 
39 | Cc1snc(SCc2c(F)cccc2Cl)c1C#N | inactive | 
40 | Cc1ccnc(NC(=O)CCNS(=O)(=O)c2ccc(C)c(C)c2)c1 | 10 µM (active) | 
41 | Cc1cc(C(=O)N/N=C/c2ccc(O)c([N+](=O)[O-])c2)c(C)n1-c1ccc(F)cc1 | inactive | 
42 | Cc1ccc(NS(=O)(=O)c2cc3c(cc2C)NC(=O)CO3)cc1 | inactive | 
43 | COC(=O)c1ccc(CN2CCC(CO)(Cc3ccc(OC)cc3)CC2)cc1 | inactive | 
44 | O=C(Nc1n[nH]c(C(F)(F)F)n1)c1cccs1 | inactive | 
45 | COc1ccccc1CC(=O)NCCc1c[nH]c2ccccc12 | inactive | 
46 | CC(=O)c1ccc(NC(=O)c2ccc(-n3cncn3)c([N+](=O)[O-])c2)cc1 | inactive | 
47 | Cc1cc(C)c2nc(NC(=O)C3CCCO3)sc2c1 (stereo not drawn) | inactive | 
48 | CN(C(=O)c1ccccn1)c1nnc(-c2ccccn2)s1 | 10 µM (active) | 
49 | O=C(Cn1ncc2c3ccccc3n(Cc3ccccc3)c2c1=O)NCCCN1CCOCC1 | inactive | 
50 | CCOc1ccc(S(=O)(=O)N2CCN=C2Cc2ccccc2)cc1C | inactive | 
51 | Cc1ccc(OC(=O)c2cncc(Br)c2)c(C)c1 |  | -23% [at 1.91 µM]
52 | COC(=O)c1cc(S(=O)(=O)NCC2CCN(Cc3ccc(Cl)cc3)CC2)cn1C | inactive | 

Row | SMILES | Potency | activity change, negative = inhibition
53 | C/C(=N\NC(=S)NC1CCCCC1)c1ccc(C)o1 | 0.631 µM (active) | 
54 | CC(c1ccccn1)N(C)C(=O)c1ccc2nc(Cc3cccc(Cl)c3)oc2c1 (stereo not drawn) | inactive | 
55 | CCc1cccc(C)c1N1C(=O)CN(Cc2ccccc2)C1=S | inactive | 
56 | S=C(NN=C1CCN(Cc2ccccc2)CC1)NC1CCCCC1 | 2.24 µM (active) | 
57 | Cc1noc(C)c1COC(=O)COc1ccc(-c2ccccc2)cc1 | inactive | 
58 | CCCCC(=O)Nc1nnc(S(=O)(=O)N(C)Cc2ccco2)s1 | inactive | 
59 | O=C(NCc1ccc2c(c1)OCO2)c1ccc2c(c1)C(=O)N(CC1CCCO1)C2=O (stereo not drawn) | inactive | 
60 | CS(=O)(=O)Nc1ccccc1N=C(c1ccccc1)c1ccccc1 |  | -31.1% [at 1.91 µM]
61 | COCCCNC(=S)N(Cc1ccccc1)Cc1ccc(F)cc1 | 15.8 µM (active) | 
62 | Cc1[nH]n(-c2ccccc2)c(=O)c1N=Nc1ccccc1C(=O)N1CCCCC1 | inactive | 
63 | CC1CCC(NS(=O)(=O)c2ccc3c(c2)CC(=O)N3)CC1 (stereo not drawn) | inactive | 
64 | CN(C)c1cccc(C(=O)N2CCC(n3nccc3NC(=O)C3CCOC3)CC2)c1 (stereo not drawn) | inactive | 
65 | O=C1/C(=C\c2cccnc2)CN(Cc2ccccc2)C/C1=C\c1cccnc1 | 6.31 µM (active) | 
66 | Cc1ccc(C(=O)CNc2ccc(F)cc2)cc1 | inactive | 
67 | Cc1cnc(NC(=O)CSc2c(Cl)cccc2Cl)s1 | inactive | 
68 | CC(=O)c1nc2ccccc2n1Cc1ccccc1 | inactive | 
69 | COCC(C)n1c(C)cc(C(=O)COc2ccc(C)nc2[N+](=O)[O-])c1C (stereo not drawn) | 12.6 µM (active) | 
70 | Cc1ccc(NC(=O)c2nc[nH]c2C(=O)N[C@@H](CCCCNC(=O)OC(C)(C)C)C(=O)OC(C)(C)C)cc1 | 8.91 µM (active) | 
71 | CC(C)[C@@H](NC(=O)OC(C)(C)C)C(=O)NCC1CCC(C(=O)N[C@@H](Cc2ccccc2)C(=O)O)CC1 (stereo partly drawn) | inactive | 
72 | CC(C)=C(NC(=O)c1ccccc1)C(=O)N/N=C(\C)c1ccccc1O | 0.891 µM (active) | 
73 | Cc1cc(=O)oc(C)c1C(=O)N1CCCCC1 | inactive | 
74 | Oc1ccc(-n2nnnc2SCc2c(F)cccc2Cl)cc1 | inactive | 
75 | CC1CC(C)CN(CCCNC(=O)c2csc3c2CCCCC3)C1 (stereo not drawn) | inactive | 
76 | C[C@H](NC(=O)C1CC(=O)N(c2ccc3c(c2)OCCO3)C1)C(=O)N1CCC(C(=O)O)CC1 (stereo partly drawn) | inactive | 
77 | COc1ccc(-n2nnnc2SCC(=O)Nc2ccccc2)cc1 | inactive | 
78 | CCc1ccccc1NC(=S)Nc1cc(OC)c(NC(=O)C(C)C)cc1OC |  | -14.6% [at 1.91 µM]

Row | SMILES | Potency | activity change, negative = inhibition
79 | COc1ccc(/C=N/Nc2nc(-c3ccc(C)cc3)c(C#N)c(=O)[nH]2)cc1 |  | 20.4% [at 1.91 µM]
80 | Cc1ccc(CC2CC(=O)N(c3cc(C)ccc3C)C2=O)cc1 (stereo not drawn) | inactive | 
81 | CCOC(=O)C1(Cc2ccccc2C)CCCN(S(C)(=O)=O)C1 (stereo not drawn) | inactive | 
82 | O=C(C1CCCO1)N1CCN(C(=S)Nc2cccc(Cl)c2)CC1 (stereo not drawn) | inactive | 
83 | Cc1ccnc2nc(C(=O)Nc3nnc(-c4ccccc4)o3)nn12 | 11.2 µM (active) | 
84 | CCOC(=O)Cn1c(O)c(N=NC(=O)CNC(=O)Cc2ccccc2)c2ccccc21 | inactive | 
85 | Cc1cc(N/N=C/c2ccccc2F)c2ccccc2n1 | inactive | 
86 | CN(CCNC(=O)c1cc2c(-c3ccccc3F)nn(C)c2s1)C1CCCCC1 | inactive | 
87 | COc1ccc(C)cc1S(=O)(=O)Nc1cccc(Cl)c1Cl | inactive | 
88 | Cc1nc(CN(C)C(=O)CC2C(=O)NCCN2Cc2ccc(F)cc2)cs1 (stereo not drawn) | inactive | 
89 | O=C(N/N=C/c1cccc(OC(=O)c2ccc([N+](=O)[O-])cc2)c1)c1cccnc1 | inactive | 
90 | COc1ccccc1C(=O)NNC(=O)c1ccc(NC(=O)c2ccccc2)cc1 | inactive | 
91 | Cc1ccc2nc(-c3ccc(NC(=O)CN(C)S(=O)(=O)c4ccccc4)cc3)sc2c1 | 2 µM (active) | 
92 | COCCN(C(=O)CCC(=O)Nc1nccs1)C(C(=O)NCCC(C)C)c1ccc(F)cc1 (stereo not drawn) | inactive | 
93 | CC(=O)Nc1cccc(Nc2nc(-c3cccs3)nc3ccccc23)c1 | inactive | 
94 | Cc1cc2ccccn2c1C(=O)c1cccc(F)c1 | inactive | 
95 | CCOc1cccc(-n2nnnc2-c2ccc(OC)cc2)c1 | inactive | 
96 | CC1C(=O)Nc2ccc(S(=O)(=O)N3CCN(c4ccccc4F)CC3)cc2NC1=O (stereo not drawn) | inactive | 
97 | CN(C(=O)COc1ccccc1)c1nnc(-c2ccncc2)s1 | inactive | 
98 | S=c1nc(C23CC4CC(CC(C4)C2)C3)nc2sccn12 | 7.94 µM (active) | 
99 | O=C(NCCCc1ccccc1)C1CCC(=O)N(CCc2ccc(Cl)cc2)C1 (stereo not drawn) | inactive | 
100 | O=S(=O)(NCc1ccc(Cl)cc1Cl)c1cccs1 | inactive | 
101 | CS(=O)(=O)N(CC(=O)N1CCOCC1)c1cccc(Cl)c1Cl | inactive | 
102 | COc1ccc2oc(C(=O)NCC(Cc3ccccc3)N(C)C)c(C)c2c1 (stereo not drawn) | inactive | 
103 | COc1ccccc1-c1sc2ccccc2c1-c1ccc(C(C)=O)cc1 | inactive | 
